STK33 inh: human STK33 kinase inhibition. Q9BYT3. ADP-Glo luminescence, MBP substrate. inhibition, % at 12.5 µM. 27,000 compounds, 0.44% hits. AID 2322; in the data active means inhibition above about 20%
Target sequence (Q9BYT3 whole entry, looked up): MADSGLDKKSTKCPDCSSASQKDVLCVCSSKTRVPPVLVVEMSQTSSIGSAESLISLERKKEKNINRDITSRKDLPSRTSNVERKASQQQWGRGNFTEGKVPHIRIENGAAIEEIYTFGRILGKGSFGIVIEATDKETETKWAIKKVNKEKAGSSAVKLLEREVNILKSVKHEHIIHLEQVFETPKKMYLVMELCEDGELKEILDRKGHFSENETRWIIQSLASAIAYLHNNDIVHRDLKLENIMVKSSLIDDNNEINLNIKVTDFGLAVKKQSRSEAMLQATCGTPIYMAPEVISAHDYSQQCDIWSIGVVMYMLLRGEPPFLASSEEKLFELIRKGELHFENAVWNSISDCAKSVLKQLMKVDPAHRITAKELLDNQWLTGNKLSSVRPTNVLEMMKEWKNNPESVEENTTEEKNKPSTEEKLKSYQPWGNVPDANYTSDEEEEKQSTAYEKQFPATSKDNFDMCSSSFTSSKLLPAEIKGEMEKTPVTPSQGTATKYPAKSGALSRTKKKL
ID4 binder: binders of human ID4 protein | P47928 | small molecule microarray, Flag-ID4 binding, fluorescence F/B | calls only | 31,000 compounds, 1.2% hits; call rule not given here;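 further: a binder raises fluorescence above local background on the spot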
* marks the source's active call; other numbers are inactive results; i = inactive; / = no result shown; + = active, no number. The list is not random: actives were taken first. Their share in the collection is about 1.1%.

SMILES	STK33 inh	ID4 binder
CCCC#Cc1ccc2c(c1)O[C@H](CN(C)C(=O)c1cnccn1)[C@H](C)CN([C@H](C)CO)S2(=O)=O	/	i
Cn1c(SCC(=O)N2CCN(Cc3ccccc3)CC2)nnc1-c1ccncc1	-0.5	+
CNC[C@@H]1Oc2cc(C#Cc3cccnc3)ccc2S(=O)(=O)N([C@@H](C)CO)C[C@H]1C	/	+
C[C@H]1CN([C@@H](C)CO)C(=O)c2cccc(NS(C)(=O)=O)c2O[C@H]1CN(C)S(=O)(=O)c1ccc(Cl)cc1	/	i
CNC[C@H]1Oc2ccc(NC(=O)CCN3CCOCC3)cc2CC(=O)N([C@@H](C)CO)C[C@@H]1C	1.9	+
CCCn1c(SCC(=O)N2CCOCC2)nnc1-c1ccncc1	1.4	i
CNC[C@@H]1Oc2ccc(NC(=O)CCN3CCOCC3)cc2CC(=O)N([C@H](C)CO)C[C@H]1C	0.7	i
O=C(O)CNc1ncnc2oc(-c3ccccc3)c(-c3ccccc3)c12	43.4*	i
CNC[C@@H]1Oc2ccc(NC(=O)c3ccncc3)cc2CC(=O)N([C@@H](C)CO)C[C@H]1C	/	+
Cc1cccnc1NC(=O)C(C)Oc1ccccc1 (configuration not stated)	4.3	i
O=C(CSc1ncccn1)Nc1ccc(Cl)cc1Cl	1.9	i
C[C@@H]1CCCCO[C@H](CN(C)Cc2ccccc2)[C@@H](C)CN([C@@H](C)CO)C(=O)c2cc(NS(=O)(=O)c3ccccc3)ccc2O1	/	i
CNC[C@@H]1Oc2c(NC(=O)NC3CCCCC3)cccc2C(=O)N([C@H](C)CO)C[C@H]1C	/	i
CC(C)CC#Cc1cnc2c(c1)C(=O)N([C@@H](C)CO)C[C@H](C)[C@H](CN(C)C(=O)Cc1ccncc1)O2	/	i
COC(=O)c1c2oc(c1C(=O)OC)C(=O)N(C)Cc1cn(nn1)C[C@@H](C)NC(=O)N[C@H](CO)CC2	/	i
CNC[C@H]1Oc2ccc(NC(=O)c3ccncc3)cc2CC(=O)N([C@H](C)CO)C[C@@H]1C	/	i
O=C(COc1ccc(Cl)cc1Br)NCc1ccccn1	-0.3	i
CN/C(=C/[N+](=O)[O-])NCCSCc1csc(CN(C)C)n1	0.9	+
C[C@@H]1CN([C@@H](C)CO)C(=O)c2cc(NS(C)(=O)=O)ccc2O[C@@H](C)CCCCO[C@@H]1CN(C)Cc1ccccc1	/	i
COc1cccc(S(=O)(=O)N(C)C[C@@H]2Oc3ncc(C#Cc4ccc(OC)c(OC)c4)cc3C(=O)N([C@H](C)CO)C[C@@H]2C)c1	5.5	/
Cc1cccnc1NCC(O)COc1ccccc1 (configuration not stated)	1.6	+
C[C@@H]1CN([C@@H](C)CO)C(=O)c2cc(NS(=O)(=O)c3ccccc3)ccc2O[C@@H](C)CCCCO[C@H]1CN(C)C(=O)c1ccncc1	/	i
CNC[C@@H]1Oc2ccc(NC(=O)Nc3c(C)noc3C)cc2CC(=O)N([C@H](C)CO)C[C@H]1C	/	+
C/C=C/c1cnc2c(c1)C(=O)N([C@@H](C)CO)C[C@@H](C)[C@H](CN(C)Cc1ccccc1F)O2	/	i
O=C(Nc1ccc(Cl)cc1Cl)NC(Cc1ccc(O)cc1)C(=O)O (configuration not stated)	-3.6	+
SMILES	STK33 inh	ID4 binder
c1ccc(-c2oc3ncnc(NCCN4CCOCC4)c3c2-c2ccccc2)cc1	2.5	i
O=C1c2ccccc2S(=O)(=O)N1CCCCN1CCN(c2ncccn2)CC1	/	+
C[C@H]1CN([C@@H](C)CO)C(=O)c2cc(NS(=O)(=O)c3cn(C)cn3)ccc2O[C@@H]1CN(C)C(=O)NC1CCCCC1	2.0	i
CO[C@H](CN(C)Cc1ccc(-c2ccccn2)cc1)[C@@H](C)CN(C(=O)Nc1ccc(F)cc1)[C@@H](C)CO	/	i
Cc1cc(C)c(S(=O)(=O)N(CC(=O)O)C2CCCCC2)c(C)c1	-3.4	i
C[C@H]1CCCCO[C@@H](CN(C)C(=O)c2ccncc2)[C@@H](C)CN([C@@H](C)CO)C(=O)c2cc(NS(=O)(=O)c3ccccc3)ccc2O1	/	+
CCO[C@@H]1OC(C(=O)N2CCCC2)=C[C@H](c2ccc(C(F)(F)F)cc2)[C@H]1CCCO	/	i
O=C1CC2(CCCC2)CC(=O)N1CCCCN1CCN(c2ncccn2)CC1	0.6	i
N#Cc1c(NC(=O)Cn2c(=O)oc3ccccc32)oc(-c2ccccc2)c1-c1ccccc1	0.9	+
O=S(=O)(N[C@H]1CCN(Cc2cccc(OCCO)c2)C1)c1ccc2ccccc2c1	0.5	/
CCC(=O)N1C(CC(=O)Nc2ccc(F)cc2)C(=O)NC2CCCCC21 (configuration not stated)	-1.4	/
CN(C)S(=O)(=O)c1ccc2c(c1)/C(=C/c1cc3c([nH]1)CCCC3)C(=O)N2	22.2	i
CNC[C@H]1Oc2cc(Br)ccc2S(=O)(=O)N([C@H](C)CO)C[C@H]1C	/	+
Cc1noc(C)c1NC(=O)N(C)C[C@H]1Oc2ccc(NC(=O)Nc3ccc(F)cc3)cc2CC(=O)N([C@@H](C)CO)C[C@@H]1C	-3.4	/
O=C(NCCN1CCOCC1)[C@@]1(Cc2ccccc2)COC(c2ccc(OCCCO)cc2)=N1	-7.8	i
Cc1noc(C)c1NC(=O)N(C)C[C@H]1Oc2ccc(NC(=O)Nc3ccc(F)cc3)cc2CC(=O)N([C@H](C)CO)C[C@H]1C	-0.5	+
C[C@H]1CN([C@@H](C)CO)C(=O)Cc2cc(NC(=O)Nc3cccc4ccccc34)ccc2O[C@H]1CN(C)C	-1.3	/
C[C@@H]1CN([C@@H](C)CO)C(=O)Cc2cc(NS(=O)(=O)c3ccccc3)ccc2O[C@H]1CN(C)C(=O)Nc1ccc2c(c1)OCO2	/	i
CC/C=C\C/C=C\C/C=C\CCCCCCCC(=O)O	1.5	+
CCOC(=O)c1c(NC(=S)Nc2ccsc2C(=O)OC)sc(C)c1-c1ccccc1	-0.7	i
C[C@H]1CCCCO[C@@H](CN(C)Cc2ccc(C(=O)O)cc2)[C@@H](C)CN([C@@H](C)CO)C(=O)c2cc(NS(=O)(=O)c3ccccc3)ccc2O1	/	+
CNC[C@@H]1Oc2ccc(NC(=O)Nc3cccc4ccccc34)cc2CC(=O)N([C@@H](C)CO)C[C@H]1C	/	+
CC/C=C\C/C=C\C/C=C\CCCCCCCCCCCC(=O)O	-1.0	i
CNC[C@@H]1Oc2cc(C#Cc3ccccc3)ccc2S(=O)(=O)N([C@H](C)CO)C[C@H]1C	/	i
CNC[C@@H]1Oc2cc(Br)ccc2S(=O)(=O)N([C@H](C)CO)C[C@H]1C	/	i
SMILES	STK33 inh	ID4 binder
N#Cc1c(NC(=O)Cn2c(=O)oc3ccccc32)sc2c1CCC2	1.4	i
O=C1Nc2ccc(Br)cc2/C1=C/c1cc2c([nH]1)CCCC2	71.5*	/
CNC[C@@H]1Oc2ccc(NC(=O)Nc3c(C)noc3C)cc2CC(=O)N([C@@H](C)CO)C[C@@H]1C	2.0	i
COc1cccc(NC(=O)CC2C(=O)NC3CCCCC3N2C(=O)c2ccccc2)c1 (configuration not stated)	-1.9	+
COc1ccc(S(=O)(=O)Nc2ccc3c(c2)C(=O)N([C@H](C)CO)C[C@H](C)[C@H](CN(C)Cc2ccc(Cl)c(Cl)c2)OCCCC[C@@H](C)O3)cc1	4.1	/
Cc1ccnc(SCC(=O)Nc2cccc(Cl)c2)n1	-0.8	i
C[C@@H]1CN([C@H](C)CO)C(=O)c2cc(NS(=O)(=O)c3ccccc3)ccc2O[C@@H](C)CCCCO[C@@H]1CN(C)C(=O)CCCN(C)C	/	i
